Source: PubChem BioAssay
Records with an inconclusive call do not appear. The source made the active and inactive calls. Unless noted, no rule for the calls is given here.

Tests used:
[1] = yeast TOR pathway RPL19A-GFP modulators, primary screen, cell-based, S. cerevisiae, multiplex flow cytometry (AID 1862; in the data active = percent of DMSO control GFP below about 86%;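 also: lower values mimic rapamycin by blocking the RPL19A rise seen in DMSO cells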); settings: S. cerevisiae RPL19A-GFP strain, flow cytometry fluorescence, 3 h; at 10 µM; stronger effect = lower value
[2] = modulators of MEP2-GFP levels in yeast, primary screen, S. cerevisiae, multiplex flow cytometry (AID 1867;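 active = GFP response, as percent of the DMSO control, above the screen-wide mean plus 3 SD, about 139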;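 also: median GFP channel fluorescence of barcode-gated MEP2-GFP cells measured by flow cytometry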); settings: S. cerevisiae MEP2-GFP strain, 3 h, at 10 µM, stronger effect = higher value
[3] = modulators of CIT2-GFP expression in yeast, primary screen, S. cerevisiae, GFP fusion, multiplex flow cytometry (AID 1870;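 active = percent response above a set limit, the screen-wide mean plus 3 SD, cut at about 130% in these data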;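 also: barcoded CIT2-GFP strain pooled with four other GFP strains with rapamycin as positive control; median GFP fluorescence per well over plate mean of DMSO wells so 100% = DMSO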); settings: 3 h, at 10 µM, stronger effect = higher value
[4] = modulators of LAP4-GFP expression in yeast, primary screen, S. cerevisiae, multiplex flow cytometry (AID 1873;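 active = GFP signal, as percent of the solvent control, above the screen mean plus 3 SD, about 149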); settings: 3 h, at 10 µM, stronger effect = higher value
[5] = modulators of AGP1-GFP expression in yeast TOR pathway, primary screen, cell-based, multiplex flow cytometry, S. cerevisiae (AID 1887;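 active = GFP signal above the screen-wide mean plus 3 SD, that is over about 124.5% of the solvent control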;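 also: AGP1-GFP fusion strain of S. cerevisiae within a five-strain barcoded multiplex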); settings: 3 h, at 10 µM, stronger effect = higher value
[6] = inhibitors of CD8+ T cell-vesicle binding, pilot screen, LFA-1/ICAM-1 modulator project, MLPCN validation set, flow cytometry (AID 2523;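 active = response below a set limit, under 55% cells CD8-positive and vesicle-bound, and CD8 cells' 90th-percentile brightness under 279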;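 as to vesicle binding response: mean PE anti-B7-1 fluorescence of CD8+ cells relative to row control; 100% = QL9-loaded vesicles with DMSO vehicle in the same plate row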); settings: 2C mouse CD8+ T cells, at 7 µM, stronger effect = lower value; double positive events: measured here: CD8+/vesicle+ event percentage
[7] = target: Integrin beta-1 (Homo sapiens) + Integrin alpha-4 (Homo sapiens) (UniProt P13612+P05556); assay: inhibition of HUTS-21 binding to VLA-4, pilot screen, VLA-4 allosteric modulator project, U937 cells, HUTS-21 mAb, flow cytometry, validation set (AID 2674;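 active = inhibition above 50%, about 3 SD of the validation set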;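 also: antibody binding induced by the VLA-4 ligand LDV present at three times its Kd; 0% = LDV ligand with antibody and no compound and 100% = antibody without LDV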); settings: HUTS-21 LIBS mAb binding, at 6.7 µM, stronger effect = higher value
[8] = superoxide lowering in aged yeast cells, pilot screen, validation compound set (AID 2706;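 active = superoxide response below 65% of plate, a cut near 3 SD across the whole screen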;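 also: yeast exposed to compound for one week at 30 degrees C before staining; 100% = mean of all compound wells on the same plate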); settings: S. cerevisiae aging, superoxide DHE fluorescence; at 10 µM; stronger effect = lower value
[9] = target: Beta-adrenergic receptor kinase 1 (Homo sapiens) (UniProt P25098); assay: GRK2 binders displacing RNA aptamer, biochemical, validation, human GRK2, bead flow cytometry (AID 488806;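 active = aptamer binding inhibition above 30%, about 3 SD of noise from non-fluorescent compounds; inactive = inhibition at or below 30%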); settings: bead-bound GRK2, FAM-aptamer displacement, at 10 µM, stronger effect = higher value
[10] = target: Beta-2 adrenergic receptor (Homo sapiens) (UniProt P07550); assay: beta2AR agonists driving receptor internalization, pilot screen, cell-based, FAP fluorogen, flow cytometry, validation set (AID 504459;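 active = percent response above 42, roughly 3 SD of non-fluorescent test compounds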;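 also: agonist-driven loss of surface beta2AR via internalization measured by FAP dye flow cytometry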); settings: Am2.2-beta2AR cells, FAP surface receptor flow cytometry; at 10 µM; stronger effect = higher value
[11] = target: AP-2 complex subunit beta (Homo sapiens) (UniProt P63010); assay: inhibitors of arrestin peptide binding to AP2, pilot screen, biochemical, validation set, GST-AP2 beads, flow cytometry (AID 504541;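 active = inhibition above 54%, about 3 SD of non-fluorescent compounds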;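 also: AP2 carries R879A mutation and is captured from E. coli lysate; bead-bound FITC arrestin peptide fluorescence measuring arrestin peptide binding to AP2; 0% = DMSO wells and 100% = excess unlabeled arrestin peptide control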); settings: FITC arrestin peptide, at 10 µM, stronger effect = higher value
[12] = yeast V-ATPase proton transport modulators, S. cerevisiae, pHLuorin, HTS validation (AID 504600; in the data active = response above about 15%;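 also: plate controls were DMSO for no effect and reference compound for full effect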); settings: S. cerevisiae pHLuorin cytosolic pH, at 10 µM, stronger effect = higher value
[13] = system: anti-desmoglein-3 scFv antibody binding to human DSG3; assay: inhibitors of anti-DSG3 scFv binding to DSG3, pilot screen, biochemical, validation compound set, bead-based, flow cytometry (AID 588368;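 active = binding below the plate cutoff, the plate median minus 3 SD, with a reading above zero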;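 also: signal is the median channel fluorescence of bead-bound GFP antibody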); settings: Protein G beads, DSG3-Fc, scFv-GFP binding, at 10 µM, stronger effect = lower value
[14] = system: Botulinum neurotoxin type F light chain protease (Clostridium botulinum); assay: Botulinum neurotoxin type F light chain protease inhibition, multiplex microsphere flow cytometry, validation set (AID 588459); settings: multiplex microsphere protease substrate cleavage assay, at 10 µM, stronger effect = higher value
[15] = target: Botulinum neurotoxin type A (Clostridium botulinum) (UniProt P0DPI0); assay: BoNT/A light chain protease inhibitors, biochemical, multiplex microsphere flow cytometry, validation set (AID 588460); settings: at 10 µM, stronger effect = higher value
[16] = target: Lethal factor (Bacillus anthracis) (UniProt P15917); assay: Lethal factor protease inhibitors, Bacillus anthracis, multiplex microsphere cleavage assay, validation set (AID 588461); settings: flow cytometry, at 10 µM, stronger effect = higher value
[17] = inhibitors of fungal efflux pumps CDR1, CDR2, MDR1, pilot screen, validation compound set, multiplex, phenotypic (AID 588506;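 active = efflux inhibition above 0.42, the validation set average plus 4 SD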;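 also: Nile Red retained in cells so higher fluorescence means more efflux inhibition; 0 = negative control wells and 1 = enniatin B 25 µM full block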); settings: S. cerevisiae pump-expressing triplex, Nile Red efflux flow cytometry; at 10 µM; stronger effect = higher value
[18] = target: ATP-binding cassette sub-family B member 6 (Homo sapiens) (UniProt Q9NP58); assay: ABCB6 transporter inhibitors, pilot screen, K562-ABCB6 cells, flow cytometry, validation set (AID 588550;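 active = inhibition above the screen-wide mean plus 3 SD, about 51%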;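 also: 0% = DMSO wells and 100% = benzethonium chloride 70 µM positive control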); settings: K562-ABCB6 porphyrin accumulation, 1 h, at 10 µM, stronger effect = higher value
[19] = promoters of myeloid differentiation in arrested cells, primary screen, cell-based, GFP/MAC1 double positive, flow cytometry, validation set (AID 588685;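 active = differentiation response of at least 50%, scaled between solvent and reference control, from cells with both markers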;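 also: compound exposure lasts four days before antibody staining and flow analysis; 0% = DMSO wells and 100% = 5 µM fulvestrant positive control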); settings: ER-HoxA9 marrow cells, stronger effect = higher value

Chain of Botulinum neurotoxin type A (Clostridium botulinum) (P0DPI0 whole entry, looked up): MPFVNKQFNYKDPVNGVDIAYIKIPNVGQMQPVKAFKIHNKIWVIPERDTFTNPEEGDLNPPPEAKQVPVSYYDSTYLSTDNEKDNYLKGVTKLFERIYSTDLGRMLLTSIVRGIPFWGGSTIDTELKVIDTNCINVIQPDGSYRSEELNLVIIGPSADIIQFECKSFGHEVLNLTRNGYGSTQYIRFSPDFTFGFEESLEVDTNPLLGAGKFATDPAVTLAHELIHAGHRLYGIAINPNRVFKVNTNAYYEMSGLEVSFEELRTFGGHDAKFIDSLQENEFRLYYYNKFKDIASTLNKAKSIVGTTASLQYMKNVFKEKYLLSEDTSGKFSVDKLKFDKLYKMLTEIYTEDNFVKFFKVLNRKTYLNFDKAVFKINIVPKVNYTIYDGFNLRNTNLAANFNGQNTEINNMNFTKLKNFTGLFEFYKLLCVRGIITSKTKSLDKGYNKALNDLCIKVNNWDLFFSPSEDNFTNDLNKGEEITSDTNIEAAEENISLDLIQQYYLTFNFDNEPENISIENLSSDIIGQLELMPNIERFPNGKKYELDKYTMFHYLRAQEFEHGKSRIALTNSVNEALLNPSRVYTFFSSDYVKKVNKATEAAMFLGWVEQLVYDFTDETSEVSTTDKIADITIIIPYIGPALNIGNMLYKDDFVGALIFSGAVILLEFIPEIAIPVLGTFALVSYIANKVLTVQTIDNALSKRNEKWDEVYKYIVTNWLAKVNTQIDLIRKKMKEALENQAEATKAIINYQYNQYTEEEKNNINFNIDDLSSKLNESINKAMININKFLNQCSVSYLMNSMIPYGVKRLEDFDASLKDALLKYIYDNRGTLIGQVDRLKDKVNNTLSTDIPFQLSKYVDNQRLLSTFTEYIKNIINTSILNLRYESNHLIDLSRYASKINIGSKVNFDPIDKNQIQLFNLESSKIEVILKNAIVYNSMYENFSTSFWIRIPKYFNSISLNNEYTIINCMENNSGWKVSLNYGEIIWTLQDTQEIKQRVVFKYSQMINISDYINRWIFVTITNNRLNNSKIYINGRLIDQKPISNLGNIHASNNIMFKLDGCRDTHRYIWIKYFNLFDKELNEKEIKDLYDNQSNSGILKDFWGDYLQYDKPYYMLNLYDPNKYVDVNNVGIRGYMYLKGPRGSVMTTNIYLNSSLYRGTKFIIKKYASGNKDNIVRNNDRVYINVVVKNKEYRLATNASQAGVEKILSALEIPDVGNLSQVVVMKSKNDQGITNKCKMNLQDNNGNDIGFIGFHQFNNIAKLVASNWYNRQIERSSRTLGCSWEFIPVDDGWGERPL
Chain of Beta-adrenergic receptor kinase 1 (Homo sapiens) (P25098 whole entry, looked up): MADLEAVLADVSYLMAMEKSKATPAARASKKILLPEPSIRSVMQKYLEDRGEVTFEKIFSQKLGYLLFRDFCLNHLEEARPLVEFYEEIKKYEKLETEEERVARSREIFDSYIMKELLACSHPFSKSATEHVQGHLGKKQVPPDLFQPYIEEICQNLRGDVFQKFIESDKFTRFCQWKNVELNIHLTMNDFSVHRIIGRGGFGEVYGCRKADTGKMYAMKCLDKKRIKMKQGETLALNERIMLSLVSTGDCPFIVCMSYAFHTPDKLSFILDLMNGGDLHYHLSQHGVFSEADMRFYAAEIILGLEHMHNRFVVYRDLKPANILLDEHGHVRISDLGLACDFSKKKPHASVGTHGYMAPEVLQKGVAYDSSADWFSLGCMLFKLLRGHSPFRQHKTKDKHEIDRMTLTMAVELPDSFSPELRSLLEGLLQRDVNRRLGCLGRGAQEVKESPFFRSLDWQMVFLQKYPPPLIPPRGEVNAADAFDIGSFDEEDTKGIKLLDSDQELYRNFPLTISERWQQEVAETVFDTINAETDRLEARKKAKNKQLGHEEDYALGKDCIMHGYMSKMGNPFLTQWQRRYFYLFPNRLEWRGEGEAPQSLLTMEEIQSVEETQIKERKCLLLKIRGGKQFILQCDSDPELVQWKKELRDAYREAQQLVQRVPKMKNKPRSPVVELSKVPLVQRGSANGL
Chain of AP-2 complex subunit beta (Homo sapiens) (P63010 whole entry, looked up, one chain of several): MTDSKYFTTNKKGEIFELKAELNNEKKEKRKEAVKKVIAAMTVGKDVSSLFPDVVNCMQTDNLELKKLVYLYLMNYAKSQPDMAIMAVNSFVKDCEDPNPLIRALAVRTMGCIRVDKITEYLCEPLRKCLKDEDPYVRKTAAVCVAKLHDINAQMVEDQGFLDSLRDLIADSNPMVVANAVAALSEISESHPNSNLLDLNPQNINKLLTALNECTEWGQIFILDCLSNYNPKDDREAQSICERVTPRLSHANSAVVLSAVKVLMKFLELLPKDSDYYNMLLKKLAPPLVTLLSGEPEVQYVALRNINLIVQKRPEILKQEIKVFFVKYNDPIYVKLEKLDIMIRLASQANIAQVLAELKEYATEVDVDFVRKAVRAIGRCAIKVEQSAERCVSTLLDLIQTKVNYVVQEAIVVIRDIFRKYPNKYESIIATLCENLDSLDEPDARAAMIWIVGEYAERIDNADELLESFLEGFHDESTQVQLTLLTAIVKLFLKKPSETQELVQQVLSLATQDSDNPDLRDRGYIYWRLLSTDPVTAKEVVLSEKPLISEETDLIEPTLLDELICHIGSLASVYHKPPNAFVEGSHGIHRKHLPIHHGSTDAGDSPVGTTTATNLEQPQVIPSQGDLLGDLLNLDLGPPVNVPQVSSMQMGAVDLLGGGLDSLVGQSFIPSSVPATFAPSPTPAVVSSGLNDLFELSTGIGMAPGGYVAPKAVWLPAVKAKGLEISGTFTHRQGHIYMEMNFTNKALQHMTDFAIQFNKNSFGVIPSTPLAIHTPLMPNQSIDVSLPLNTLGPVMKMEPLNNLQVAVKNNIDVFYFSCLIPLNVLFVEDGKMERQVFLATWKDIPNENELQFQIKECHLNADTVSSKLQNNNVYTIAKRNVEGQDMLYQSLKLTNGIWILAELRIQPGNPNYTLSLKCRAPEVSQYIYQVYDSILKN
Chain of Beta-2 adrenergic receptor (Homo sapiens) (P07550 whole entry, looked up): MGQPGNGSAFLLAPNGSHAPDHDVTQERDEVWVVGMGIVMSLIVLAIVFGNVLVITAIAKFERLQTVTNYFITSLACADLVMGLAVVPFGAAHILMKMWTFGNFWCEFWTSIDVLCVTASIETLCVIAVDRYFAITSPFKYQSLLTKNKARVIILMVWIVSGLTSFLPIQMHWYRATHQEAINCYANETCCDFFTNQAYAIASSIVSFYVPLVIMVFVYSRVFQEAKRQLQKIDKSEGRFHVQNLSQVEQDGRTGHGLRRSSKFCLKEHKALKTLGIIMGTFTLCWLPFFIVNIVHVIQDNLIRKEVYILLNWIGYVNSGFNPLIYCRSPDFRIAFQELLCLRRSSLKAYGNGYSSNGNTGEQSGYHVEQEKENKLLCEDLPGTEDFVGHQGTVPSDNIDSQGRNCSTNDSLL
Chain of ATP-binding cassette sub-family B member 6 (Homo sapiens) (Q9NP58 whole entry, looked up): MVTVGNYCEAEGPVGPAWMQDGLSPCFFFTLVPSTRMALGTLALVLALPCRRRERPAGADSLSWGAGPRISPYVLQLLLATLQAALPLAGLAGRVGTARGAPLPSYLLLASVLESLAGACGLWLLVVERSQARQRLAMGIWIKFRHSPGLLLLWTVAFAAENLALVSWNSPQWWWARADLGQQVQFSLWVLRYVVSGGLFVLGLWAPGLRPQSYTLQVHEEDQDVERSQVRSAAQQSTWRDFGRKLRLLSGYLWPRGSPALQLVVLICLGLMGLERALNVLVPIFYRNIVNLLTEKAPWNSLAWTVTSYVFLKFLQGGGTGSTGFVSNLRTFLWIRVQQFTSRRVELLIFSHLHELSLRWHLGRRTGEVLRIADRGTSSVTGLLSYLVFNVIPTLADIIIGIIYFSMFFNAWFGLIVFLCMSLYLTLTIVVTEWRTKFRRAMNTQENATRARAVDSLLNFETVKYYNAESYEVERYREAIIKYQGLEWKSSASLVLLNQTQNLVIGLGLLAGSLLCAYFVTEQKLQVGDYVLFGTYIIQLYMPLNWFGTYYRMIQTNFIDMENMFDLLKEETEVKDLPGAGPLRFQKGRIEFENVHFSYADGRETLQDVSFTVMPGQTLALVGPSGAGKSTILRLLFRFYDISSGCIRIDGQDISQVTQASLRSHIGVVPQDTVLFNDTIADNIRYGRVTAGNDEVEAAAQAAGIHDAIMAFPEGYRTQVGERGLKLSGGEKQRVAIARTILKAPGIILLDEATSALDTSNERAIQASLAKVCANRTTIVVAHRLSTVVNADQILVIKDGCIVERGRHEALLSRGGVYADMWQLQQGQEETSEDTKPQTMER
Chain of Lethal factor (Bacillus anthracis) (P15917 whole entry, looked up): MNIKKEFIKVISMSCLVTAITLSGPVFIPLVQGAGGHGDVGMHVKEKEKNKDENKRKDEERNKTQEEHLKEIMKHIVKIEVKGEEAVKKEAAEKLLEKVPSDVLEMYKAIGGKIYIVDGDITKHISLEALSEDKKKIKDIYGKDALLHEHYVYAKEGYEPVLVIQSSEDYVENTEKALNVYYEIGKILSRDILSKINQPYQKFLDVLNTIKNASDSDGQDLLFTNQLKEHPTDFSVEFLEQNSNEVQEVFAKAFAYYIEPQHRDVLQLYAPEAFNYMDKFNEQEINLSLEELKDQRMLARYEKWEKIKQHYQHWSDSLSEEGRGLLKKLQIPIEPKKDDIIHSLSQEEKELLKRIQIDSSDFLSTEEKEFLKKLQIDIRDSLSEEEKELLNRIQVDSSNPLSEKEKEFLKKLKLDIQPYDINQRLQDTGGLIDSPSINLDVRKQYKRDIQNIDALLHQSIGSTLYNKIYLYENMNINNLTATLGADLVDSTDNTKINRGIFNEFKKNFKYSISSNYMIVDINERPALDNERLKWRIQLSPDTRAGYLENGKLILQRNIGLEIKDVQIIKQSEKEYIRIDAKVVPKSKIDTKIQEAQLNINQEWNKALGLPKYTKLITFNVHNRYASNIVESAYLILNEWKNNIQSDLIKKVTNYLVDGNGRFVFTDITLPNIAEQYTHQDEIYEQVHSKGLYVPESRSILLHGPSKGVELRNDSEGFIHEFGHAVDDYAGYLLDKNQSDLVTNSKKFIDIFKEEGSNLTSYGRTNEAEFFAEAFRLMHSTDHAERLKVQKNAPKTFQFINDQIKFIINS

Row | SMILES | percent of DMSO control GFP [1] | GFP response vs DMSO [2] | percent response of DMSO control [3] | GFP response vs DMSO [4] | GFP response, % of DMSO [5] | double positive events [6] [%] | vesicle binding response [6] | inhibition [7] | superoxide response (% of plate) [8] | aptamer binding inhibition [9] | response [10] | inhibition [11] | response [12] | binding (% of control) [13] | inhibition [14] | inhibition [15] | inhibition [16] | efflux inhibition (fraction of control) [17] | inhibition [18] | differentiation response [19]
1 | CC12CC[C@H]3[C@@H](CCC4(O)C[C@H](O)CCC34/C=N/NC(=O)Cc3ccccc3)C1(O)CCC2C1=CC(=O)OC1 (stereo not given in full) | 103% (inactive) | 101% (inactive) | 115% (inactive) | 92% (inactive) | 107% (inactive) | 65.3 | 204% (inactive) | 1.62% (inactive) | 111% (inactive) | 1% (inactive) | -5.5% (inactive) | -3.69% (inactive) | 1.22% (inactive) | 95% (inactive) | 3.5% (inactive) | -0.2% (inactive) | 3.2% (inactive) | 0.08 (inactive) | 5% (inactive) | 0.24% (inactive)
2 | Clc1ccc(COC(Cn2ccnc2)c2ccc(Cl)cc2Cl)cc1 (stereo not given) | 104% (inactive) | 111% (inactive) | 107% (inactive) | 120% (inactive) | 103% (inactive) | 62.7 | 183% (inactive) | -1.09% (inactive) | 121% (inactive) | 3% (inactive) | 3.99% (inactive) | 16.5% (inactive) | 2.69% (inactive) | 105% (inactive) | -1.3% (inactive) | -0.4% (inactive) | -7% (inactive) | -0.28 (inactive) | -31% (inactive) | 1.28% (inactive)
3 | C[C@H]1OC[C@@H](C[N+](C)(C)C)O1 | 100% (inactive) | 98.7% (inactive) | 101% (inactive) | 92.6% (inactive) | 96.2% (inactive) | 62.3 | 144% (inactive) | -6.45% (inactive) | 95.3% (inactive) | 3% (inactive) | 2.48% (inactive) | 5.6% (inactive) | 4.51% (inactive) | 102% (inactive) | 0.4% (inactive) | 0.4% (inactive) | 4.6% (inactive) | -0.16 (inactive) | -2% (inactive) | -10.4% (inactive)
4 | COc1ccc(-c2nc3ccccc3c(=O)o2)cc1 | 103% (inactive) | 95.2% (inactive) | 92% (inactive) | 106% (inactive) | 87.9% (inactive) | 78.9 | 308% (inactive) | -19.5% (inactive) | 99.5% (inactive) | 1% (inactive) | 12.6% (inactive) | -5.48% (inactive) | -0.56% (inactive) | 102% (inactive) | 1.8% (inactive) | 1.3% (inactive) | 0.8% (inactive) | 0.22 (inactive) | -2% (inactive) | 2.4% (inactive)
5 | CC(C)[N+](C)(CCC(C(N)=O)(c1ccccc1)c1ccccc1)C(C)C | 105% (inactive) | 107% (inactive) | 107% (inactive) | 99.1% (inactive) | 106% (inactive) | 61.6 | 144% (inactive) | 5.61% (inactive) | 110% (inactive) | 2% (inactive) | 9.5% (inactive) | -5.08% (inactive) | 0.78% (inactive) | 101% (inactive) | -5% (inactive) | -2.6% (inactive) | -9.4% (inactive) | -0.61 (inactive) | 21% (inactive) | -8.96% (inactive)
6 | CC(C)NC(C)C(=O)c1ccc2ccccc2c1 (stereo not given) | 104% (inactive) | 99.6% (inactive) | 98.6% (inactive) | 113% (inactive) | 107% (inactive) | 63.7 | 278% (inactive) | -0.43% (inactive) | 121% (inactive) | 1% (inactive) | 14.8% (inactive) | -7.53% (inactive) | 3.67% (inactive) | 98.4% (inactive) | 1.8% (inactive) | 2% (inactive) | 1.1% (inactive) | -0.28 (inactive) | 106% (active) | 108% (active)
7 | CCC1(c2ccccc2)C(=O)N(COC)C(=O)N(COC)C1=O | 102% (inactive) | 102% (inactive) | 103% (inactive) | 112% (inactive) | 112% (inactive) | 62.2 | 148% (inactive) | 10.8% (inactive) | 109% (inactive) | 2% (inactive) | -14.8% (inactive) | 10.8% (inactive) | -4.18% (inactive) | 102% (inactive) | 2% (inactive) | -0.2% (inactive) | 0.4% (inactive) | 0.12 (inactive) | 4% (inactive) | 3.88% (inactive)
8 | CN1C(=O)N(C)C(=O)C2(Cc3ccccc3N3CCOCC32)C1=O (stereo not given) | 101% (inactive) | 103% (inactive) | 102% (inactive) | 93.7% (inactive) | 99.9% (inactive) | 64.2 | 3430% (inactive) | 8.28% (inactive) | 109% (inactive) | 0% (inactive) | 4.14% (inactive) | -5.91% (inactive) | 0.7% (inactive) | 102% (inactive) | 5% (inactive) | 0.6% (inactive) | 1.1% (inactive) | 0.62 (active) | 5% (inactive) | 0% (inactive)
